Test results published in PubChem BioAssay (EPA / NIEHS).
The source made the active and inactive calls. Rule for the calls, unless noted: active = hit-call score of the fitted dose curve at least 0.9, where 1 is the maximum; inactive = score below 0.9.

How the values were obtained:
[1] = read-out: Protein phosphatase 2A (PPP2R4), PTPA (gene 5524); assay: LTEA_HepaRG_PPP2R4: Life Technologies and Expression Analysis (LTEA) Assay for Protein phosphatase 2A (PPP2R4) using HepaRG (AID 2283522); conditions: mRNA level, 48 h; actives raise or lower the signal
In short: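 Using HepaRG cultures maintained in 0.5% DMSO, chemicals are tested 48 h at up to 100 uM in duplicate. Induction or suppression of PPP2R4 mRNA, measured by qRT-PCR, is fitted bidirectionally against the vehicle baseline.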

[2] = read-out: Phosphatase and tensin (PTEN), PTEN (gene 5728); assay: LTEA_HepaRG_PTEN: Life Technologies and Expression Analysis (LTEA) Assay for Phosphatase and tensin (PTEN) using HepaRG (AID 2283523); conditions: mRNA level, 48 h; actives raise or lower the signal
In short: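 HepaRG, 48 h exposure, 8-pt half-log series from 100 uM top, 0.5% DMSO vehicle, duplicates. Readout: Fluidigm qRT-PCR of PTEN transcript; housekeeping normalization (ACTB, GAPDH, POLR2A). Gain or loss fitted relative to DMSO baseline.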

[3] = read-out: solute carrier (SLC22A1), SLC22A1 (gene 6580); assay: LTEA_HepaRG_SLC22A1: Life Technologies and Expression Analysis (LTEA) Assay for solute carrier (SLC22A1) using HepaRG (AID 2283524); conditions: mRNA level, 48 h; actives raise or lower the signal;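 note: differentiated human HepaRG liver cells in serum-free induction medium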
In short: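 qRT-PCR readout (TaqMan, Fluidigm arrays) of SLC22A1 transcript, normalized to three housekeeping genes; bidirectional curve fit relative to 0.5% DMSO vehicle. Differentiated human HepaRG cells, 48 h chemical exposure, top concentration 100 uM, half-log steps, eight points.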

[4] = read-out: Pyruvate Dehydrogenase Kinase 4 (PDK4), PDK4 (gene 5166); assay: LTEA_HepaRG_PDK4: Life Technologies and Expression Analysis (LTEA) Assay for Pyruvate Dehydrogenase Kinase 4 (PDK4) using HepaRG (AID 2283525); conditions: mRNA level, 48 h; actives raise or lower the signal
In short: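 HepaRG (human liver line), 48 h chemical exposure, 8-pt half-log CRC top 100 uM, 0.5% DMSO vehicle, duplicates. Readout: TaqMan qRT-PCR of PDK4 mRNA, housekeeping-normalized; gain/loss fit relative to DMSO baseline.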

[5] = read-out: NAD(P)H dehydrogenase [quinone] 1 (NQO1), NQO1 (gene 1728); assay: LTEA_HepaRG_NQO1: Life Technologies and Expression Analysis (LTEA) Assay for NAD(P)H dehydrogenase [quinone] 1 (NQO1) using HepaRG (AID 2283526); conditions: mRNA level, 48 h; actives raise or lower the signal
In short: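 In this assay, gene expression is read by qRT-PCR after 48 h exposure of HepaRG cells to eight concentrations (max 100 uM, half-log) in 0.5% DMSO. Each chemical runs in duplicate, and activity is scored relative to vehicle.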

[6] = read-out: Nuclear factor erythroid 2-related factor 2 (Homo sapiens) (UniProt Q16236); assay: LTEA_HepaRG_NFE2L2: Life Technologies and Expression Analysis (LTEA) Assay for Nuclear factor erythroid 2-related factor 2 (NFE2L2) Transcription Factor using HepaRG (AID 2283527); conditions: mRNA level, 48 h; actives raise or lower the signal
In short: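 HepaRG, 48 h dosing, 8-pt half-log series from 100 uM in 0.5% DMSO, duplicates. Read-out: NFE2L2 mRNA by qRT-PCR (ACTB/GAPDH/POLR2A normalization). Bidirectional curve fit vs DMSO baseline.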

[7] = read-out: succinate dehydrogenase complex iron sulfur subunit B (SDHB), SDHB (gene 6390); assay: LTEA_HepaRG_SDHB: Life Technologies and Expression Analysis (LTEA) Assay for succinate dehydrogenase complex iron sulfur subunit B (SDHB) using HepaRG (AID 2283528); conditions: mRNA level, 48 h; actives raise or lower the signal
In short: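 A human HepaRG culture in serum-free induction medium received test chemicals for 48 h over an eight-point range capped at 100 uM. SDHB expression change was quantified by qRT-PCR.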

[8] = read-out: Signal transducer and activator of transcription 3 (Homo sapiens) (UniProt P40763); assay: LTEA_HepaRG_STAT3: Life Technologies and Expression Analysis (LTEA) Assay for Signal transducer and activator of transcription (STAT3) using HepaRG (AID 2283529); conditions: mRNA level, 48 h; actives raise or lower the signal
In short: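 HepaRG, 48 h exposure, 8-pt half-log series (top 100 uM), 0.5% DMSO vehicle, duplicates. Readout: STAT3 transcript by Fluidigm qRT-PCR, housekeeping-normalized; bidirectional fit vs DMSO baseline.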

[9] = read-out: solute carrier (SLCO1B1), SLCO1B1 (gene 10599); assay: LTEA_HepaRG_SLCO1B1: Life Technologies and Expression Analysis (LTEA) Assay for solute carrier (SLCO1B1) using HepaRG (AID 2283530); conditions: mRNA level, 48 h; actives raise or lower the signal
In short: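 HepaRG, serum-free induction medium, 48 h dosing, 8-pt half-log from 100 uM, 0.5% DMSO vehicle, duplicates. Readout: SLCO1B1 mRNA, qRT-PCR, ACTB/GAPDH/POLR2A normalization; up or down fit vs DMSO.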

[10] = read-out: sulfotransferase 2A1 (SULT2A1), SULT2A1 (gene 6822); assay: LTEA_HepaRG_SULT2A1: Life Technologies and Expression Analysis (LTEA) Assay for sulfotransferase 2A1 (SULT2A1) using HepaRG (AID 2283531); conditions: mRNA level, 48 h; actives raise or lower the signal
In short: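 Transcript levels of SULT2A1, quantified by qRT-PCR and normalized to three housekeeping genes, serve as the readout. Human HepaRG cultures receive test chemicals for 48 h at up to 100 uM in half-log steps, with 0.5% DMSO vehicle.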

[11] = read-out: Transforming Growth Factor (TGFA), TGFA (gene 7039); assay: LTEA_HepaRG_TGFA: Life Technologies and Expression Analysis (LTEA) Assay for Transforming Growth Factor (TGFA) using HepaRG (AID 2283532); conditions: mRNA level, 48 h; actives raise or lower the signal
In short: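 qRT-PCR read-out of TGFA transcript, normalized to three housekeeping genes, fitted bidirectionally against 0.5% DMSO baseline. Human HepaRG cultures received chemicals for 48 h at eight half-log concentrations, top 100 uM.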

[12] = read-out: Transforming Growth Factor (TGFB1), TGFB1 (gene 7040); assay: LTEA_HepaRG_TGFB1: Life Technologies and Expression Analysis (LTEA) Assay for Transforming Growth Factor (TGFB1) Transporter using HepaRG (AID 2283533); conditions: mRNA level, 48 h; actives raise or lower the signal
In short: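 HepaRG, 48 h post-plating, switched to serum-free induction medium; chemicals 100 uM top, half-log, 8 pts, 0.5% DMSO, dup; 48 h exposure; RNA → Fluidigm TaqMan qRT-PCR; norm ACTB/GAPDH/POLR2A; bidirectional fit vs DMSO.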

[13] = read-out: Tumor necrosis factor receptor 1 (TNFRSF1A), TNFRSF1A (gene 7132); assay: LTEA_HepaRG_TNFRSF1A: Life Technologies and Expression Analysis (LTEA) Assay for Tumor necrosis factor receptor 1 (TNFRSF1A) using HepaRG (AID 2283535); conditions: mRNA level, 48 h; actives raise or lower the signal
In short: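 Read-out is TNFRSF1A transcript level by TaqMan qRT-PCR, normalized to three housekeeping genes, scored as gain or loss of signal versus 0.5% DMSO. Human HepaRG cells received test chemicals for 48 h at up to 100 uM (half-log series).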

[14] = read-out: Thyroid Hormone Responsive (THRSP), THRSP (gene 7069); assay: LTEA_HepaRG_THRSP: Life Technologies and Expression Analysis (LTEA) Assay for Thyroid Hormone Responsive (THRSP) using HepaRG (AID 2283536); conditions: mRNA level, 48 h; actives raise or lower the signal
In short: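 qRT-PCR read-out (Fluidigm TaqMan), housekeeping-normalized (ACTB/GAPDH/POLR2A). HepaRG, 48 h chemical exposure, 8-pt half-log series from 100 uM in 0.5% DMSO, duplicates. Bidirectional curve fit vs 0.5% DMSO baseline.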

[15] = read-out: Cellular tumor antigen p53 (Homo sapiens) (UniProt P04637); assay: LTEA_HepaRG_TP53: Life Technologies and Expression Analysis (LTEA) Assay for Tumor Protein P53 (TP53) using HepaRG (AID 2283537); conditions: mRNA level, 48 h; actives raise or lower the signal
In short: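 Gain or loss of TP53 mRNA signal is scored relative to 0.5% DMSO after 48 h chemical treatment of HepaRG liver cells, tested in duplicate at eight half-log concentrations up to 100 uM.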

[16] = read-out: UDP glucuronosyltransferase (UGT1A6), UGT1A6 (gene 54578); assay: LTEA_HepaRG_UGT1A6: Life Technologies and Expression Analysis (LTEA) Assay for UDP glucuronosyltransferase (UGT1A6) using HepaRG (AID 2283539); conditions: mRNA level, 48 h; actives raise or lower the signal
In short: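 HepaRG, 48 h post-plating switch to serum-free induction medium; chemical 48 h, 100 uM top, half-log x8, duplicate, 0.5% DMSO. Phenobarbital 1mM induction control. UGT1A6 mRNA by TaqMan qRT-PCR; gain/loss fit vs DMSO.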

[17] = read-out: X-box binding protein 1 (XBP1), XBP1 (gene 7494); assay: LTEA_HepaRG_XBP1: Life Technologies and Expression Analysis (LTEA) Assay for X-box binding protein 1 (XBP1) using HepaRG (AID 2283540); conditions: mRNA level, 48 h; actives raise or lower the signal
In short: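 Transcript levels of XBP1, measured by qRT-PCR and normalised to three housekeeping genes, were fitted bidirectionally relative to 0.5% DMSO controls. Human HepaRG cells received eight-point half-log dilutions from 100 uM for 48 h.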

[18] = LTEA_HepaRG_LDH_cytotoxicity: Cytotoxicity Assessment in the Life Technologies and Expression Analysis (LTEA) Assay (AID 2283563; active = hit-call score of the fitted dose curve at least 0.9, where 1 is the maximum;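 for AC50: LDH activity released into spent culture medium as a marker of cell death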)
In short: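 Cells were thawed and plated for 48 h. Medium was then replaced with serum-free induction medium. Chemicals (8 half-log points, maximum 100 uM, 0.5% DMSO) were added in duplicate for 48 h, after which spent medium was assayed for LDH.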

[19] = read-out: TIMP1, TIMP1 (gene 7076); assay: LTEA_HepaRG_TIMP1: Life Technologies and Expression Analysis (LTEA) Assay for TIMP1 using HepaRG (AID 2283534); conditions: mRNA level, 48 h; actives raise or lower the signal
In short: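 Readout is TIMP1 mRNA level measured by qRT-PCR and normalized to three housekeeping genes. Human HepaRG cells were treated for 48 h in duplicate at eight concentrations up to 100 uM (0.5% DMSO); gain or loss fitted against DMSO.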

[20] = read-out: UDP glucuronosyltransferase (UGT1A1), UGT1A1 (gene 54658); assay: LTEA_HepaRG_UGT1A1: Life Technologies and Expression Analysis (LTEA) Assay for UDP glucuronosyltransferase (UGT1A1) using HepaRG (AID 2283538); conditions: mRNA level, 48 h; actives raise or lower the signal
In short: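 mRNA induction or loss of UGT1A1, by TaqMan qRT-PCR, in duplicate HepaRG wells after 48 h exposure to half-log dilutions topping at 100 uM; DMSO (0.5%) served as baseline.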

Measured: AC50

Chain of Cellular tumor antigen p53 (Homo sapiens) (P04637 whole entry, looked up): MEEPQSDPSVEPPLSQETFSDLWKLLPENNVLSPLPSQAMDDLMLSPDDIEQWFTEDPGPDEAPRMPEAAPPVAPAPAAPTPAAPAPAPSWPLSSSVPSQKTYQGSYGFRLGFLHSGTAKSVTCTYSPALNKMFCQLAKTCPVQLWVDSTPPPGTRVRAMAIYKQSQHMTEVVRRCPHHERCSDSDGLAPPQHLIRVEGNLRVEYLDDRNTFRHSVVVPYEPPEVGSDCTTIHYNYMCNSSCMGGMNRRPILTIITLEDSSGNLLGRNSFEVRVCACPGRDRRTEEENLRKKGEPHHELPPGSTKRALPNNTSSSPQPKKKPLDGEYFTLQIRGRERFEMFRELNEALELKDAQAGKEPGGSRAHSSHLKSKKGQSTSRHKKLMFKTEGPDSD
Chain of Signal transducer and activator of transcription 3 (Homo sapiens) (P40763 whole entry, looked up): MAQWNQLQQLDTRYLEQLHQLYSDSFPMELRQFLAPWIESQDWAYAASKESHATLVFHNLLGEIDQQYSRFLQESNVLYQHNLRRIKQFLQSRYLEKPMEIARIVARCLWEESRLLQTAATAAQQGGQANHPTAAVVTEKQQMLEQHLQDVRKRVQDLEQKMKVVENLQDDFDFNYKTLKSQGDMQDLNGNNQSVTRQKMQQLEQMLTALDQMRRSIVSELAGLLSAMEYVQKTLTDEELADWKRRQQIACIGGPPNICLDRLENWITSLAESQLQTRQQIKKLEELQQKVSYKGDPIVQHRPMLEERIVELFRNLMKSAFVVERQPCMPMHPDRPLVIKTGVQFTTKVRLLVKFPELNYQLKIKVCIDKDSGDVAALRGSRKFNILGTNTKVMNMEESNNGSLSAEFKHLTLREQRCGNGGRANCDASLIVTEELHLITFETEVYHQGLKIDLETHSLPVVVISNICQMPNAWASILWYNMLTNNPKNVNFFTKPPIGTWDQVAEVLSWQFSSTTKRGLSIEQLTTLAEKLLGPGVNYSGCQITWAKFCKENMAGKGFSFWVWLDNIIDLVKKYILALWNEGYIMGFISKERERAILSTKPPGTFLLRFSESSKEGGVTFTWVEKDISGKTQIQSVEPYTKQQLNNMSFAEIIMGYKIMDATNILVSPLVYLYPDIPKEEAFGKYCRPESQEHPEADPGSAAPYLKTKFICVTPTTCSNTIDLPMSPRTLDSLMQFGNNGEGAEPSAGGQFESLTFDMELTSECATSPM
Chain of Nuclear factor erythroid 2-related factor 2 (Homo sapiens) (Q16236 whole entry, looked up): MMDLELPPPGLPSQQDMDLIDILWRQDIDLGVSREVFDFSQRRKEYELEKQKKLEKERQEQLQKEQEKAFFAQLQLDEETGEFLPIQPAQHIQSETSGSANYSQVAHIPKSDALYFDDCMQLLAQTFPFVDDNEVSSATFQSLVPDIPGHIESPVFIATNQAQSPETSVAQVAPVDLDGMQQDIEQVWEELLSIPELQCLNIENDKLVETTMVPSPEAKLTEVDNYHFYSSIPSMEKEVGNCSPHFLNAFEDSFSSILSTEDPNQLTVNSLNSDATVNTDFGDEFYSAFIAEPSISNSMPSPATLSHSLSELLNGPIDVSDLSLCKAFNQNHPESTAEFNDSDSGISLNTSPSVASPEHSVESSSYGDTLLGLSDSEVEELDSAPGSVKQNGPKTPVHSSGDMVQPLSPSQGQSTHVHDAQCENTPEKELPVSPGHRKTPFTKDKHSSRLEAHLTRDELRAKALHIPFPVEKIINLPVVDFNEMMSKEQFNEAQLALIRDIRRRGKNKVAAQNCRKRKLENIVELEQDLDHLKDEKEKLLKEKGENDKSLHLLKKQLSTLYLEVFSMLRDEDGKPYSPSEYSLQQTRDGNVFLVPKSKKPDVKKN

OC12N=C(c3ccccc3)SC1Cc1cc(Cl)ccc12 (centres undefined)
active: [3] 40.5 µM | [4] 8.96 µM | [8] 0.925 µM | [9] 32.9 µM | [10] 14 µM | [14] 16.2 µM | [15] 26 µM | [17] 3.94 µM
not listed: [19] | [20]
inactive: all other assays above

CN(C)c1ccc(C(=C2C=CC(=[N+](C)C)C=C2)c2ccc(N(C)C)cc2)cc1
active: [1] 12.9 µM | [2] 26.1 µM | [3] 3.62 µM | [4] 32.4 µM | [5] 5 µM | [6] 12.7 µM | [7] 11.1 µM | [8] 39.3 µM | [9] 4.64 µM | [10] 3.54 µM | [12] 68.7 µM | [19] 74.2 µM | [13] 8.56 µM | [14] 2.48 µM | [15] 23.3 µM | [16] 10.4 µM | [18] 9.3 µM
inactive: [11] | [17]

Cc1oc2c(NC(=O)c3c(Cl)cccc3Cl)cccc2c1C(C)(C)O
inactive: [1] | [2] | [5] | [7] | [8] | [11] | [13]
active: [3] 50 µM | [4] 14.9 µM | [6] 79 µM | [9] 54 µM | [10] 68.1 µM | [12] 50 µM | [15] 82.1 µM | [20] 50 µM | [16] 46.9 µM | [17] 11.3 µM
